# High-throughput results: PubChem, National Center for Advancing Translational Sciences (NCATS)
# In the library only some 0.41% were active in any assay of this set; here they are far more common.
# Menin-MLL TR inh: inhibitors of human menin-MLL interaction, mutant MLL peptide. actives 0.23% (n = 270,000). AID 1768. Potency, µM (series often up to 61.6 µM), actives largely listed as inhibitors. O00255. Menin + Texas Red MLL mutant peptide, fluorescence polarization; active = well fitted inhibition curve with a large enough effect in the polarisation, with a control signal flat, not every such curve was filed as active; inconclusive = small, poorly fitted or top-dose-only effect, or effect the other way, or a change in a side signal; inactive = no such curve, though single readings can be large or run the other way; the % refers to the polarisation
# PKM2 act: increases activity of human pyruvate kinase M2 | Potency, µM (highest dose often 57.5 µM), most hits filed as activators | purified PKM2, Kinase-Glo ATP luminescence, activation; response scale: 0% is enzyme alone, no compound | P14618 | actives 0.34% (n = 260,000); note: nearly all actives have a fitted effect of over 55% in size
# Target sequence (P14618 whole entry, looked up): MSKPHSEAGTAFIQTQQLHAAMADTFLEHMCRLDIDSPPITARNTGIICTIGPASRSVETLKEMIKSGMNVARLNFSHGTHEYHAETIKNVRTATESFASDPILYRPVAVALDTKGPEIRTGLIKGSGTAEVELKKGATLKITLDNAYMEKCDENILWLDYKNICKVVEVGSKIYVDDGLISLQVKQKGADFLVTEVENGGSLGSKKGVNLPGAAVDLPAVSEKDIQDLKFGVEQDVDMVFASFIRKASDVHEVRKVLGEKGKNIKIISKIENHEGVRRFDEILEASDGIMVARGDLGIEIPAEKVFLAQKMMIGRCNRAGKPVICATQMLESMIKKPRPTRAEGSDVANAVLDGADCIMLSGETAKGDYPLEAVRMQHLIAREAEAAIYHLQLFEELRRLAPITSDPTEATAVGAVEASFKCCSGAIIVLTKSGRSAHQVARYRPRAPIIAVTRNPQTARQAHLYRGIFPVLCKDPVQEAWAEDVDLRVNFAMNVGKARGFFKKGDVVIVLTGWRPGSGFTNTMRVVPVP
#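 hPK-M2, >95% pure; 0.1 mM ADP / 0.5 mM PEP final; imidazole pH7.2 buffer w/ 7 mM MgCl2, 50 mM KCl; 1 h RT; Kinase-Glo lum. Intermediate enzyme activity for dual inhibitor/activator qHTS.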
# Menin MLL FP FL: displaces fluorescein MLL peptide from human menin; Fluorescence polarization, fluorescein-MLL peptide displacement from menin; AID 1766; 290,000 tested, under 10 active; FP activity change, % at 61.4 µM; active = well fitted curve in the direction sought with a large enough effect in the polarisation, not every such curve was filed as active; inconclusive = small, poorly fitted or top-dose-only effect, or effect the other way, or a change in a side signal; inactive = no such curve, though single readings can be large or run the other way; the % refers to the polarisation
# MLL CXXC-DNA inh: inhibitors of human MLL CXXC domain-DNA interaction | Q03164 | MLL-CXXC / FITC-HOXA9 DNA fluorescence polarization | Potency, µM (titrated, usually from 115 µM), hits mostly inhibitors | actives 0.037% (n = 290,000) | AID 2662; active = well fitted inhibition curve with a large enough effect in the polarisation, with a control signal flat, not every such curve was filed as active; inconclusive = small, poorly fitted or top-dose-only effect, or effect the other way, or a change in a side signal; inactive = no such curve, though single readings can be large or run the other way; the % refers to the polarisation
#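 Steps: dispense CXXC domain solution (7 uM) → pin compounds or unlabeled HOX-A9 DNA control → 5 min ambient → add FLSN-HOX-A9 solution (50 nM) → spin → 30 min ambient → fluorescence polarization. Tris pH 7.5/NaCl/DTT/BSA buffer.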
# HeLa viability: counter-screen for pyruvate kinase M2 activators: HeLa cytotoxicity; shares compounds with PKM2 act; 230 tested, under 10 active; HeLa viability, CellTiter-Glo ATP luminescence, 24 h; activity change, negative = cytotoxicity, % at 57.5 µM
# MLL CXXC FP-Fl: MLL CXXC-DNA interaction inhibition, fluorescein FP. actives 70% (n = 200). AID 624160. shares compounds with MLL CXXC-DNA inh. MLL CXXC-DNA binding, fluorescein FP. Potency, µM (highest dose often 345 µM), hits mostly inhibitors; note: nearly all actives have a fitted effect of over 80% in size
# MLL CXXC FP-TR: disrupts human MLL CXXC domain binding to DNA, Texas Red | MLL CXXC-DNA binding, Texas Red fluorescence polarization | AID 624161 | actives 40% (n = 200) | shares compounds with MLL CXXC-DNA inh | Potency, µM (doses to about 345 µM), actives largely listed as inhibitors; note: nearly all actives have a fitted effect of over 75% in size
# MLL CXXC TRF: inhibitors of human MLL CXXC domain-DNA interaction, HTRF format. shares compounds with MLL CXXC-DNA inh. MLL CXXC-DNA binding, HTRF, biochemical. Potency, µM (doses to about 172 µM), actives largely listed as inhibitors. actives 30% (n = 210); note: nearly all actives have a fitted effect of over 80% in size
# Numbers stand for hits; n = inactive; u = inconclusive; x = no result given; ! = a repeat was not active. Unless noted, calls come from the whole dose curve; as a rule, active = well fitted curve in the direction sought with a large enough effect; inconclusive = small, poorly fitted or top-dose-only effect, or another doubt; inactive = no such curve, though single readings can be large; an effect the other way counts as inactive or inconclusive.
SMILES,Menin-MLL TR inh,PKM2 act,Menin MLL FP FL,MLL CXXC-DNA inh,MLL CXXC FP-Fl,MLL CXXC FP-TR,MLL CXXC TRF,others
O=C1OC(/C(=C\Nc2ccc(F)cc2F)[N+](=O)[O-])c2ccccc21 (stereo unspecified),n,n,n,u,n,126µM,n,
CC1=NN(c2ccccc2)C(=O)/C1=C/c1cccc(C)c1,u,x,u,u,45µM,u,n,
CC(=O)OCC(NC(=O)C(COCc1ccccc1)NC(=O)OC(C)(C)C)C1OC(n2cc(C)c(=O)[nH]c2=O)C(OC(C)=O)C1OC(C)=O (stereo unspecified),n,x,n,x,x,x,x,
COc1ccc(-n2c(=O)c(C)nc3cnc(Oc4cccc(Cl)c4)nc32)cc1,n,x,n,x,x,x,x,
CCc1ccc(S(=O)(=O)/N=C2\C=C(Nc3ccc(C(=O)O)cc3)C(=O)c3ccccc32)cc1,u,x,n,13µM,40µM,u,n,
CCc1nnc(NC(=O)CSc2nnc(-c3ccc(NS(=O)(=O)c4ccccc4)cc3)o2)s1,n,0.794µM,n,u,u,n,n,HeLa viability=n
C[C@@H]1CC=C[C@H]2[C@H]1C(=O)N(Cc1ccccc1)[C@H]2c1ccc(C(F)(F)F)cc1,x,n,n,n,x,x,x,
O=C1/C(=C\c2cccnc2)CCc2ccccc21,n,n,n,u,u,n,n,
Cc1ccc(Sc2ccc(/C=C3/C(=O)NN(c4ccccc4)C3=O)o2)cc1,x,n,n,u,8µM,n,n,
Cc1ccsc1C=C1C(=O)c2ccccc2C1=O,u,n,n,u,10µM,n,n,
O=S(=O)(NCCCCNS(=O)(=O)c1c(F)cccc1F)c1ccc2c(c1)OCCO2,x,x,x,x,x,x,x,HeLa viability=n
COCC(=O)N1CCC2(CC1)CCN(c1ccncc1)CC2,n,x,n,x,x,x,x,
COc1ccc(NC(=O)N2CC3(CCN(C(=O)c4cccc(F)c4)CC3)C2)cc1,n,x,n,x,x,x,x,
Nc1c(N=Nc2ccc(-c3ccc(N=Nc4cc(S(=O)(=O)O)c5ccccc5c4N)cc3)cc2)cc(S(=O)(=O)O)c2ccccc12,u,x,u,35.5µM,22.5µM,25.2µM,9.68µM,
CC/C=C/[C@@H](c1ccccc1)[C@H](C)C(O)CC(=O)SC(C)(C)C (stereo partly specified),n,x,n,x,x,x,x,
Cc1cn2c(=O)c3ccccc3nc2n2c(=O)c3ccccc3nc12,n,x,n,x,x,x,x,
CC(=O)C1(O)Cc2c(O)c3c(c(O)c2C(OC2CC(N)C(O)C(C)O2)C1)C(=O)c1c(O)cccc1C3=O (stereo unspecified),u,x,u,u,4.48µM,20µM,n,
CN(C)c1ccc(/C=C2\SC(=S)N(Nc3ncc(C(F)(F)F)cc3Cl)C2=O)cc1,u,n,u,3.16µM,1.13µM,113µM,n,
O=C(Cn1ncc2c3ccccc3n(Cc3ccccc3F)c2c1=O)NC1CC1,u,x,n,n,x,x,x,
CC(C)Cn1nnnc1S(=O)(=O)CCc1ccccc1,n,x,n,x,x,x,x,
Cc1ccc(-c2cc(-c3ccc(C)o3)nc(N)c2C#N)cc1,u,u,u,n,x,x,x,
C#CCOCCOCCOCCNc1nc(N2CCN(C(=O)[C@H](CCCCN)n3cc([C@@H](N)C(C)CC)nn3)CC2)nc(N2CCN(C(=O)[C@H](CCCCN)n3cc([C@@H](N)CO)nn3)CC2)n1 (stereo partly specified),n,n,n,79.4µM,5.65µM,n,n,
O=C1C2C(c3ccccc3)CC=CC2[C@H](c2ccc(C(F)(F)F)cc2)N1Cc1ccccc1 (stereo partly specified),x,n,n,u,22.5µM,n,n,
CN(C)C1=C(Cl)C(=O)N(c2ccc(Cl)c(Cl)c2)C1=O,x,n,n,u,179µM,n,u,
O=S(=O)(NCCNS(=O)(=O)c1c(F)cccc1F)c1ccc2c(c1)OCCO2,x,x,x,x,x,x,x,HeLa viability=n
CC(C)Cn1c(SCC(=O)NCc2ccco2)nnc1-c1ccncc1,n,n,n,u,1.6µM,n,n,
C=Cc1c(C)c2cc3[nH]c(cc4nc(cc5nc(cc1[nH]2)C(C)=C5CCC(=O)O)C(CCC(=O)O)=C4C)c(C)c3C=C,u,x,n,20µM!,u,45µM,39µM,
O=c1ccc2[n+]([O-])c3ccc(O)cc3oc-2c1,x,n,u,35.5µM,u,2.25µM,u,
